From PubChem BioAssay (Tox21)
Activity calls are given as the source filed them. A call without a number means that no potency is given here. Unless noted, calls come from the whole dose curve; as a rule, active = well fitted curve in the direction sought with a large enough effect in the repeat runs; inconclusive = weak or mixed curves; inactive = no such curve, though single readings can be large; an effect the other way counts as inactive or inconclusive.

Key:
[1] = qHTS assay to test for compound auto fluorescence at 535 nm (green) in HEK293 cells (AID 720680)
[2] = qHTS assay to test for compound auto fluorescence at 460 nm (blue) in HEK293 cell free culture (AID 720681)
How it was run: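 Blue fluorescence (Ex 405/Em 460 nm, triamterene-equivalent) was read immediately after pin transfer of compound or DMSO into medium (DMEM, 10% FBS) without cells.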

[3] = qHTS assay to test for compound auto fluorescence at 535 nm (green) in HEK293 cell free culture (AID 720682)
How it was run: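 Intrinsic compound fluorescence is measured in culture medium containing 10% FBS, with excitation at 485 nm and detection at 535 nm, referenced to fluorescein.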

[4] = qHTS assay to test for compound auto fluorescence at 590 nm (red) in HEK293 cell free culture (AID 720683)
How it was run: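 Red-channel autofluorescence of compounds in culture medium (DMEM, 10% FBS), no cells, measured at 540/590 nm. Rose Bengal sodium is the reference fluorophore for equivalence.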

[5] = qHTS assay to test for compound auto fluorescence at 590 nm (red) in HepG2 cell free culture (AID 720684)
How it was run: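 Plate contents were MEM with 10% FBS plus test compound or DMSO, no cells. Fluorescence was recorded with 540 nm excitation and 590 nm emission.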

[6] = qHTS assay to test for compound auto fluorescence at 460 nm (blue) in HepG2 cell free culture (AID 720685)
How it was run: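 Compound (23 nL) or DMSO pinned into cell-free MEM with 10% FBS; blue fluorescence read at 405/460 nm excitation/emission, expressed as auto-fluorescence equivalency to triamterene.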

[7] = qHTS assay to test for compound auto fluorescence at 535 nm (green) in HepG2 cell free culture (AID 720686)
[8] = qHTS assay to test for compound auto fluorescence at 460 nm (blue) in HepG2 cells (AID 720687)
How it was run: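 Blue-channel autofluorescence (Ex/Em 405/460 nm, triamterene-equivalent) was measured after 1 hr compound exposure at 37 C, 5% CO2. Cells were HepG2, plated overnight at 37 C in MEM plus 10% FBS.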

[9] = molecular target: Glucocorticoid receptor (Homo sapiens) (UniProt P04150); assay: qHTS assay to identify small molecule agonists of the glucocorticoid receptor (GR) signaling pathway (AID 720691; active = well fitted activation curve with a large enough effect in the signal ratio in the repeat runs, not every such curve was filed as active; inconclusive = weak or mixed curves, or effect the other way; inactive = no such curve, though single readings can be large or run the other way; the % refers to the signal ratio; note: potency is the fitted concentration of half-maximal effect); details: GR-bla HeLa, beta-lactamase reporter ratio, 18 h; activation: at 62.4 µM (top of the series)
How it was run: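 Beta-lactamase reporter activity, read as fluorescence intensity, was measured in GR-bla HeLa cells exposed to compounds for 18 h at 37 C and then loaded with LiveBLAzer B/G FRET substrate for 2 h at room temperature.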

[10] = qHTS assay to identify small molecule antagonists of the glucocorticoid receptor (GR) signaling pathway - cell viability counter screen (AID 720693); note: nearly all actives have a fitted effect of over 55% in size; note: potency is the fitted concentration of half-maximal effect
[11] = qHTS assay for identifying genotoxic compounds that show differential cytotoxicity against isogenic chicken DT40 cell lines with known DNA damage response pathways - wild type cell line (AID 743012); note: nearly all actives have a fitted effect of over 60% in size; note: potency is the fitted concentration of half-maximal effect
How it was run: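 Quantitative HTS on parental DT40 cells: 40 h compound treatment at 37 C/5% CO2, with viability then determined by CellTiter-Glo luminescence. Values serve as the DNA repair-proficient reference for differential cytotoxicity.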

[12] = qHTS assay for identifying genotoxic compounds that show differential cytotoxicity against isogenic chicken DT40 cell lines with known DNA damage response pathways - Rev3 mutant cell line (AID 743014); note: nearly all actives have a fitted effect of over 55% in size; note: potency is the fitted concentration of half-maximal effect
[13] = qHTS assay for identifying genotoxic compounds that show differential cytotoxicity against isogenic chicken DT40 cell lines with known DNA damage response pathways - Rad54/Ku70 mutant cell line (AID 743015); note: nearly all actives have a fitted effect of over 60% in size; note: potency is the fitted concentration of half-maximal effect
[14] = qHTS assay to identify small molecule antagonists of the androgen receptor (AR) signaling pathway - cell viability counter screen (AID 743033; note: nearly all actives have a fitted effect of over 45% in size; note: potency is the fitted concentration of half-maximal effect)
[15] = qHTS assay to identify small molecule antagonists of the androgen receptor (AR) signaling pathway using the MDA cell line - cell viability counter screen (AID 743041; note: nearly all actives have a fitted effect of over 45% in size; note: potency is the fitted concentration of half-maximal effect)
How it was run: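 R1881-driven MDA-kb2 AR-luc cells, 3,000/well, were dosed with library compounds for 16 h; cell health came from CellTiter-Fluor fluorescence in the reporter wells.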

[16] = molecular target: Glucocorticoid receptor (Homo sapiens) (UniProt P04150); assay: qHTS assay to identify small molecule antagonists of the glucocorticoid receptor (GR) signaling pathway (AID 720692; active = well fitted inhibition curve with a large enough effect in the signal ratio in the repeat runs, not every such curve was filed as active; inconclusive = weak or mixed curves, or effect the other way; inactive = no such curve, though single readings can be large or run the other way; the % refers to the signal ratio)
How it was run: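 Fluorescence from cleaved LiveBLAzer B/G FRET substrate reports GRE-driven beta-lactamase in HeLa cells; compounds are tested against 5 nM dexamethasone (final) over 18 h at 37 C, substrate incubation 2 h at room temperature.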

[17] = molecular target: Androgen receptor (Homo sapiens) (UniProt P10275); assay: qHTS assay to identify small molecule agonists of the androgen receptor (AR) signaling pathway (AID 743036; active = well fitted activation curve with a large enough effect in the signal ratio in the repeat runs, with a control signal flat, not every such curve was filed as active; inconclusive = weak or mixed curves, or effect the other way; inactive = no such curve, though single readings can be large or run the other way; the % refers to the signal ratio)
How it was run: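 Agonist activity was scored by beta-lactamase reporter fluorescence in stably transfected HEK293 cells exposed to compounds for 16 h at 37C and 5% CO2. Substrate loading took 2 h at room temperature.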

[18] = molecular target: Androgen receptor (Homo sapiens) (UniProt P10275); assay: qHTS assay to identify small molecule antagonists of the androgen receptor (AR) signaling pathway using the MDA cell line (AID 743042; note: nearly all actives have a fitted effect of over 55% in size)
How it was run: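 Antagonist mode: compounds plus R1881 agonist added to MDA-kb2 AR-luc cells, incubated 16 h at 37C. Luciferase reporter luminescence quantified, with multiplexed CellTiter-Fluor readout for cell viability.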

[19] = molecular target: Androgen receptor (Homo sapiens) (UniProt P10275); assay: qHTS assay to identify small molecule agonists of the androgen receptor (AR) signaling pathway using the MDA cell line (AID 743040; note: nearly all actives have a fitted effect of over 20% in size)
How it was run: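 After a 5 h incubation at 37C and 0% CO2, MDA-kb2 reporter cells were dosed with compounds in DMSO and kept 16 h under the same conditions. Luciferase activity was then read as luminescence with ONE-Glo.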

[20] = molecular target: Androgen receptor (Homo sapiens) (UniProt P10275); assay: qHTS assay to identify small molecule antagonists of the androgen receptor (AR) signaling pathway (AID 743035; active = well fitted inhibition curve with a large enough effect in the signal ratio in the repeat runs, not every such curve was filed as active; inconclusive = weak or mixed curves, or effect the other way; inactive = no such curve, though single readings can be large or run the other way; the % refers to the signal ratio)
How it was run: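 Cell line: GeneBLAzer AR-UAS-bla GripTite (HEK293). Stimulus: R1881 added after compound. Exposure: 16 h, 37C, 5% CO2. Readout: LiveBLAzer B/G FRET fluorescence after 2 h at room temperature.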

Androgen receptor (Homo sapiens), sequence (P10275 whole entry, looked up): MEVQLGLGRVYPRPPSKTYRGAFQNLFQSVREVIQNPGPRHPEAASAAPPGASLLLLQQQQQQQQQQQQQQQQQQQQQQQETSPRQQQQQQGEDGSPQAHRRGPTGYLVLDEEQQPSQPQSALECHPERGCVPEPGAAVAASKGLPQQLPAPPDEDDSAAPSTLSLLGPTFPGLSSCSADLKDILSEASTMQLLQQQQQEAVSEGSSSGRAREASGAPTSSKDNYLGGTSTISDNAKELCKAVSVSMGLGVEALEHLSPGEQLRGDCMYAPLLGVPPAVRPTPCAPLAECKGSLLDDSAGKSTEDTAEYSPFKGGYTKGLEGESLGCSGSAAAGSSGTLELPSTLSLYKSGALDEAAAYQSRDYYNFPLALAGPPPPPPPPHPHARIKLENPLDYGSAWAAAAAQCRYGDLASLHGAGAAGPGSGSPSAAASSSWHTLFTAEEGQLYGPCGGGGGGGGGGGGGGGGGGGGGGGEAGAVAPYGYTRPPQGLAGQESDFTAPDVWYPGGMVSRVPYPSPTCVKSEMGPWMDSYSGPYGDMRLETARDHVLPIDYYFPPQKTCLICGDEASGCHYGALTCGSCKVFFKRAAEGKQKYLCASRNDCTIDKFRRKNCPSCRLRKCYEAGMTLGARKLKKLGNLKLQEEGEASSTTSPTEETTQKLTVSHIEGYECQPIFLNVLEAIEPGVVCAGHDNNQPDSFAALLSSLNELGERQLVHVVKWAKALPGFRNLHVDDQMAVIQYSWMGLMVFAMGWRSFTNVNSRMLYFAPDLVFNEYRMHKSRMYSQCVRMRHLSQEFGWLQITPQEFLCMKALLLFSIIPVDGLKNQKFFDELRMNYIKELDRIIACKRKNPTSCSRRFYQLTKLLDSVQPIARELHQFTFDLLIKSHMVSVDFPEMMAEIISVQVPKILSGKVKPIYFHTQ
Glucocorticoid receptor (Homo sapiens), sequence (P04150 whole entry, looked up): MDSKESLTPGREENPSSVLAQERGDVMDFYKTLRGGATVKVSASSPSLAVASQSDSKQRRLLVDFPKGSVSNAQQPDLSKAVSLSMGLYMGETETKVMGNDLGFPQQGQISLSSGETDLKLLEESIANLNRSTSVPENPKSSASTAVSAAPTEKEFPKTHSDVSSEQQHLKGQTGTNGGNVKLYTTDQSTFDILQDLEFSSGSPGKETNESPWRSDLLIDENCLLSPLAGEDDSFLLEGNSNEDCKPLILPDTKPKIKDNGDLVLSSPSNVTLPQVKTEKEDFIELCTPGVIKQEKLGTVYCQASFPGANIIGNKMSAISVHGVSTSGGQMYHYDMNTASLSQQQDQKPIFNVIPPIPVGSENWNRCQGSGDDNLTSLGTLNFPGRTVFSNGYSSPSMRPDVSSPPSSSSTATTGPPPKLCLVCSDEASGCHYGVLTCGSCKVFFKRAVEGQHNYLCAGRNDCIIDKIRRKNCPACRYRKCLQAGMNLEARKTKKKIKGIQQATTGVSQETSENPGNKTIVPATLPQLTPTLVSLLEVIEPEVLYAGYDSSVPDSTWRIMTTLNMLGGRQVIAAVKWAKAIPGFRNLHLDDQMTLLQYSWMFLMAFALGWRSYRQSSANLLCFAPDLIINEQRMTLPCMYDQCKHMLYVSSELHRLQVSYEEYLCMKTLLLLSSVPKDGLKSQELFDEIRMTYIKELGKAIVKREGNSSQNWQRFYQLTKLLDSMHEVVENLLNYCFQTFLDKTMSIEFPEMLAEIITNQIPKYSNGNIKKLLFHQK

Cc1ncc(C[n+]2csc(CCOP(=O)(O)O)c2C)c(N)n1
outcome [1]: inactive
Potency [2]: inactive
outcome [3]: inactive
outcome [4]: inactive
outcome [5]: inactive
Potency [6]: inactive
Potency [7]: inactive
Potency [8]: inactive
Potency [9]: inactive
Potency [10]: inactive
Potency [11]: inactive
Potency [12]: inactive
Potency [13]: inactive
Potency [14]: inactive
Potency [15]: inactive

C[S+](C)CCC(N)C(=O)O (stereo not drawn)
outcome [1]: inactive
Potency [2]: inactive
outcome [3]: inactive
outcome [4]: inactive
outcome [5]: inactive
Potency [6]: inactive
Potency [7]: inactive
Potency [8]: inactive
Potency [9]: inactive
Potency [16]: inactive
Potency [10]: inactive
Potency [11]: inactive
Potency [13]: inactive
Potency [14]: inactive
Potency [15]: inactive

Cc1cc(Br)ccc1NC(=O)CCl
outcome [1]: inactive
Potency [2]: inactive
outcome [3]: inactive
outcome [4]: inactive
outcome [5]: inactive
Potency [6]: inactive
Potency [7]: inactive
Potency [8]: inactive
Potency [9]: inactive
Potency [10]: 43.6 µM (active)
Potency [11]: 5.45 µM (active)
Potency [12]: 5.45 µM (active)
Potency [13]: 1.54 µM (active)
Potency [14]: 24.5 µM (active)
Potency [15]: 48.6 µM (active)

CC[C@H]1OC(=O)C[C@@H](O)[C@H](C)[C@@H](O[C@@H]2O[C@H](C)[C@@H](O)[C@H](N(C)C)[C@H]2O)[C@@H](CCN2C[C@H](C)C[C@H](C)C2)C[C@@H](C)C(=O)/C=C/C(C)=C/[C@@H]1CO[C@@H]1O[C@H](C)[C@@H](O)[C@@H](OC)[C@H]1OC
outcome [1]: inactive
Potency [2]: inactive
outcome [3]: inactive
outcome [4]: inactive
outcome [5]: inactive
Potency [6]: inactive
Potency [7]: inactive
Potency [8]: inactive
Potency [9]: inactive
Potency [10]: inactive
Potency [11]: inactive
Potency [17]: inactive
Potency [15]: inactive
Potency [18]: inactive

CN(C)CCC(O)(c1ccccc1)c1ccccc1Cl (stereo not drawn)
outcome [1]: inactive
Potency [2]: inactive
outcome [3]: inactive
outcome [4]: inactive
outcome [5]: inactive
Potency [6]: inactive
Potency [7]: inactive
Potency [8]: inactive
Potency [9]: inactive
Potency [16]: inactive
Potency [10]: inactive
Potency [15]: inactive

O=P(O)(O)C(O)(Cn1ccnc1)P(=O)(O)O
outcome [1]: inactive
Potency [2]: inactive
outcome [3]: inactive
outcome [4]: inactive
outcome [5]: inactive
Potency [6]: inactive
Potency [7]: inactive
Potency [8]: inactive
Potency [9]: inactive
Potency [10]: inactive
Potency [11]: inactive
Potency [12]: inactive
Potency [13]: inactive
Potency [14]: inactive
Potency [15]: inactive

CC/C=C\C/C=C\C/C=C\C/C=C\C/C=C\CCCC(=O)O
outcome [1]: inactive
Potency [2]: inactive
outcome [3]: inactive
outcome [4]: inactive
outcome [5]: inactive
Potency [6]: inactive
Potency [7]: inactive
Potency [8]: inactive
Potency [9]: inactive
Potency [10]: inactive
Potency [12]: inactive
Potency [13]: inactive
Potency [14]: inactive
Potency [15]: inactive

CCCC(=O)c1cc(O)c(O)cc1O
outcome [1]: inactive
Potency [2]: inactive
outcome [3]: inactive
outcome [4]: inactive
outcome [5]: inactive
Potency [6]: inactive
Potency [7]: inactive
Potency [8]: inactive
Potency [9]: inactive
Potency [11]: 24.3 µM (active)
Potency [12]: 29.8 µM (active)
Potency [13]: 45 µM (active)
Potency [19]: inactive
Potency [18]: inactive

O=C1CC[C@@H](C(=O)N[C@H]2C[C@@H]2c2ccccc2)N1
outcome [1]: inactive
Potency [2]: inactive
outcome [3]: inactive
outcome [4]: inactive
outcome [5]: inactive
Potency [6]: inactive
Potency [7]: inactive
Potency [8]: inactive
Potency [9]: inactive
Potency [10]: inactive
Potency [12]: inactive
Potency [13]: inactive
Potency [14]: inactive
Potency [15]: inactive

COc1cc2c(c(OC)c1OC)-c1c(cc3c(c1OC)OCO3)C[C@@H](C)[C@](C)(O)C2
outcome [1]: inactive
Potency [2]: inactive
outcome [3]: inactive
outcome [4]: inactive
outcome [5]: inactive
Potency [6]: inactive
Potency [7]: inactive
Potency [8]: inactive
Potency [9]: inactive
Potency [16]: inactive
Potency [10]: inactive
Potency [12]: inactive
Potency [15]: inactive

CC(C)(C)c1ccc2c(S(=O)(=O)O)c(C(C)(C)C)ccc2c1
outcome [1]: inactive
Potency [2]: inactive
outcome [3]: inactive
outcome [4]: inactive
outcome [5]: inactive
Potency [6]: inactive
Potency [7]: inactive
Potency [8]: inactive
Potency [9]: inactive
Potency [16]: inactive
Potency [10]: inactive
Potency [11]: inactive
Potency [13]: inactive
Potency [15]: inactive

Nc1c(CC(=O)O)cccc1C(=O)c1ccccc1
outcome [1]: inactive
Potency [2]: inactive
outcome [3]: inactive
outcome [4]: inactive
outcome [5]: inactive
Potency [6]: inactive
Potency [7]: inactive
Potency [8]: inactive
Potency [9]: inactive
Potency [16]: inactive
Potency [10]: inactive
Potency [12]: inactive
Potency [13]: inactive
Potency [20]: inactive
Potency [15]: inactive
Potency [18]: inactive

CC(=O)OCC1=C(C(=O)O)N2C(=O)[C@@H](NC(=O)Cc3ccccc3)[C@H]2SC1
outcome [1]: inactive
Potency [2]: inactive
outcome [3]: inactive
outcome [4]: inactive
outcome [5]: inactive
Potency [6]: inactive
Potency [7]: inactive
Potency [8]: inactive
Potency [9]: inactive
Potency [16]: inactive
Potency [10]: inactive
Potency [12]: inactive
Potency [13]: inactive
Potency [17]: inactive
Potency [19]: inactive
Potency [15]: inactive
Potency [18]: inactive

CC[C@@H](C(=O)[C@@H](C)[C@@H](O)[C@H](C)CCc1ccc(C)c(O)c1C(=O)O)[C@H]1O[C@](CC)([C@H]2CC[C@](O)(CC)[C@H](C)O2)C[C@@H]1C
outcome [1]: inactive
Potency [2]: inactive
outcome [3]: inactive
outcome [4]: inactive
outcome [5]: inactive
Potency [6]: inactive
Potency [7]: inactive
Potency [8]: inactive
Potency [9]: 16.9 µM [inconclusive] (active)
Potency [10]: 23.9 µM (active)
Potency [11]: 5.96 µM (active)
Potency [12]: 4.73 µM (active)
Potency [13]: 6.68 µM (active)
Potency [14]: 6.74 µM (active)
Potency [15]: 11.1 µM (active)
Potency [18]: inactive

O=C1OC(=O)c2cc(-c3ccc4c(c3)C(=O)OC4=O)ccc21
outcome [1]: inactive
Potency [2]: inactive
outcome [3]: inactive
outcome [4]: inactive
outcome [5]: inactive
Potency [6]: inactive
Potency [7]: inactive
Potency [8]: inactive
Potency [9]: inactive
Potency [10]: inactive
Potency [11]: 17.2 µM (active)
Potency [12]: 54.5 µM (active)
Potency [13]: 54.5 µM (active)
Potency [15]: inactive
